# Source: PubChem BioAssay (EPA / NIEHS)
# Several values for one entry are separate records, joined by “and”; a condition that tells them apart may be missing. Equal entries are not always repeated. More than one record can exist for a structure, and the calls need not agree. Activity calls are given as the source filed them. Rule for the calls: active = hit-call score of the fitted dose curve at least 0.9, where 1 is the maximum; inactive = score below 0.9.
# Key:
# [1] = read-out: serum amyloid A (SAA), SAA1 (gene 6288); experiment: BSK_CASM3C_SAA: BioMAP Diversity Plus: CASM3C Assay for serum amyloid A (SAA) Biomarker Activity (AID 2283049); settings: primary human coronary artery smooth muscle cells; actives raise or lower the signal
# [2] = BSK_CASM3C_SRB: Viability Assessment in the BioMAP Diversity Plus: CASM3C Assay (AID 2283050); settings: primary human coronary artery smooth muscle cells;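 note: cells exposed to compound for 24 h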
# [3] = read-out: Thrombomodulin, THBD (gene 7056); experiment: BSK_CASM3C_Thrombomodulin: BioMAP Diversity Plus: CASM3C Assay for Thrombomodulin Biomarker Activity (AID 2283051); settings: primary human coronary artery smooth muscle cells; actives raise or lower the signal;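 note: thrombomodulin protein level measured by ELISA 24 h after dosing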
# [4] = read-out: Tissue Factor, F3 (gene 2152); experiment: BSK_CASM3C_TissueFactor: BioMAP Diversity Plus: CASM3C Assay for Tissue Factor Biomarker Activity (AID 2283052); settings: primary human coronary artery smooth muscle cells; actives raise or lower the signal;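 note: cell surface tissue factor protein level read by ELISA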
# [5] = read-out: Interferon-gamma inducible Protein 10 (IP10), CXCL10 (gene 3627); experiment: BSK_hDFCGF_IP10: BioMAP Diversity Plus: hDFCGF Assay for Interferon-gamma inducible Protein 10 (IP10) Biomarker Activity (AID 2283053); settings: primary human foreskin fibroblasts; actives raise or lower the signal
# Summary of the method: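 Chemical-treated human skin fibroblasts (primary) were sampled at 24 h for IP-10 by ELISA. Both increases and decreases relative to DMSO were scored.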
# [6] = read-out: Urokinase-type plasminogen activator receptor (uPAR), PLAUR (gene 5329); experiment: BSK_CASM3C_uPAR: BioMAP Diversity Plus: CASM3C Assay for Urokinase-type plasminogen activator receptor (uPAR) Biomarker Activity (AID 2283054); settings: primary human coronary artery smooth muscle cells; actives raise or lower the signal;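 note: cell-surface uPAR protein level quantified by ELISA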
# [7] = read-out: Vascular cell adhesion molecule 1 (VCAM1), VCAM1 (gene 7412); experiment: BSK_CASM3C_VCAM1: BioMAP Diversity Plus: CASM3C Assay for Vascular cell adhesion molecule 1 (VCAM1) Biomarker Activity (AID 2283055); settings: primary human coronary artery smooth muscle cells; actives raise or lower the signal;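 note: VCAM-1 protein level quantified by ELISA on the cells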
# [8] = read-out: Collagen III, COL3A1 (gene 1281); experiment: BSK_hDFCGF_CollagenIII: BioMAP Diversity Plus: hDFCGF Assay for Collagen III Biomarker Activity (AID 2283056); settings: primary human foreskin fibroblasts; actives raise or lower the signal
# Summary of the method: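 ELISA read-out of collagen III from human skin fibroblast cultures sampled 24 h post-dosing. Values were derived by bidirectional fitting relative to the DMSO vehicle control.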
# [9] = read-out: Epidermal growth factor receptor (EGFR), EGFR (gene 1956); experiment: BSK_hDFCGF_EGFR: BioMAP Diversity Plus: hDFCGF Assay for Epidermal growth factor receptor (EGFR) Biomarker Activity (AID 2283057); settings: primary human foreskin fibroblasts; actives raise or lower the signal
# Summary of the method: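 Cell-based multiplexed assay in primary human foreskin fibroblasts. EGFR is read by ELISA 24 h after treatment and compared with DMSO controls.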
# [10] = read-out: Interleukin-8 (IL8), CXCL8 (gene 3576); experiment: BSK_hDFCGF_IL8: BioMAP Diversity Plus: hDFCGF Assay for Interleukin-8 (IL8) Biomarker Activity (AID 2283058); settings: primary human foreskin fibroblasts; actives raise or lower the signal
# Summary of the method: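 Cells used are human skin primary fibroblasts. Chemical is added, cultures run 24 h, then IL-8 is quantified by ELISA, and gain or loss versus DMSO control is fitted in both directions.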
# [11] = BSK_hDFCGF_Proliferation: Cell Proliferation Assessment in the BioMAP Diversity Plus: hDFCGF Assay (AID 2283059); settings: primary human foreskin fibroblasts;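 note: curves fitted for both rise and fall of signal versus DMSO baseline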
# Summary of the method: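 Total protein read at 560 nm after 0.1% SRB staining of TCA-fixed human skin fibroblasts, […]. Activity is fitted in both directions relative to DMSO as baseline.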
# [12] = read-out: Macrophage colony-stimulating factor (MCSF), CSF1 (gene 1435); experiment: BSK_hDFCGF_MCSF: BioMAP Diversity Plus: hDFCGF Assay for Macrophage colony-stimulating factor (MCSF) Biomarker Activity (AID 2283060); settings: primary human foreskin fibroblasts; actives raise or lower the signal
# Summary of the method: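 Primary human foreskin fibroblasts dosed with chemical; 24 h later, M-CSF quantified by ELISA; curves fitted in both directions vs DMSO negative control.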
# [13] = BSK_hDFCGF_SRB: Viability Assessment in the BioMAP Diversity Plus: hDFCGF Assay (AID 2283061); settings: primary human foreskin fibroblasts;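 note: cells exposed to compound for 24 h before the read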
# Summary of the method: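 Readout is SRB absorbance at 560 nm, reflecting total protein in parallel cultures of human foreskin fibroblasts harvested 24 h after chemical dosing. Activity was fitted bidirectionally relative to DMSO.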
# [14] = read-out: TIMP metallopeptidase inhibitor 1 (TIMP1), TIMP1 (gene 7076); experiment: BSK_hDFCGF_TIMP1: BioMAP Diversity Plus: hDFCGF Assay for TIMP metallopeptidase inhibitor 1 (TIMP1) Biomarker Activity (AID 2283062); settings: primary human foreskin fibroblasts; actives raise or lower the signal
# Summary of the method: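 Human skin fibroblasts (primary), hDFCGF system; compound exposure 24 h; TIMP-1 by ELISA; bidirectional fit vs DMSO negative control; overt cytotoxicity by SRB in parallel wells.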
# [15] = read-out: Monokine induced gamma interferon (MIG), CXCL9 (gene 4283); experiment: BSK_hDFCGF_MIG: BioMAP Diversity Plus: hDFCGF Assay for Monokine induced gamma interferon (MIG) Biomarker Activity (AID 2283063); settings: primary human foreskin fibroblasts; actives raise or lower the signal
# Summary of the method: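 Chemicals were added to primary human foreskin fibroblast cultures, which were sampled 24 h later. MIG levels were then quantified by ELISA and responses fitted in both directions relative to DMSO.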
# [16] = read-out: Matrix Metallopeptidase 1 (MMP1), MMP1 (gene 4312); experiment: BSK_hDFCGF_MMP1: BioMAP Diversity Plus: hDFCGF Assay for Matrix Metallopeptidase 1 (MMP1) Biomarker Activity (AID 2283064); settings: primary human foreskin fibroblasts; actives raise or lower the signal
# Summary of the method: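 MMP1 levels quantified by ELISA 24 h after dosing human dermal fibroblast cultures, with parallel SRB total-protein staining for overt cytotoxicity. Data fitted in both directions against DMSO baseline.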
# [17] = read-out: Vascular cell adhesion molecule 1 (VCAM1), VCAM1 (gene 7412); experiment: BSK_hDFCGF_VCAM1: BioMAP Diversity Plus: hDFCGF Assay for Vascular cell adhesion molecule 1 (VCAM1) Biomarker Activity (AID 2283065); settings: primary human foreskin fibroblasts; actives raise or lower the signal;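 for AC50: VCAM-1 protein level quantified by ELISA after 24 h chemical exposure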
# Summary of the method: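 Human foreskin fibroblast primary cells, chemical exposure 24 h; VCAM-1 by ELISA; bidirectional fit, DMSO = negative control/baseline.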
# [18] = read-out: Plasminogen activator inhibitor-1 (PAI1), SERPINE1 (gene 5054); experiment: BSK_hDFCGF_PAI1: BioMAP Diversity Plus: hDFCGF Assay for Plasminogen activator inhibitor-1 (PAI1) Biomarker Activity (AID 2283066); settings: primary human foreskin fibroblasts; actives raise or lower the signal
# Summary of the method: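 Human skin fibroblast cultures receive chemical for 24 h before PAI-1 is measured by ELISA; signal changes are fitted bidirectionally against DMSO-treated wells.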
# [19] = read-out: Intercellular Adhesion Molecule 1 (ICAM1), ICAM1 (gene 3383); experiment: BSK_KF3CT_ICAM1: BioMAP Diversity Plus: KF3CT Assay for Intercellular Adhesion Molecule 1 (ICAM1) Biomarker Activity (AID 2283067); settings: primary human keratinocytes with fibroblasts; actives raise or lower the signal
# Summary of the method: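 ICAM-1 levels are measured by ELISA 24 h after dosing a primary human co-culture of keratinocytes and foreskin fibroblasts. Activity in either direction is fitted relative to DMSO vehicle.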
# [20] = read-out: Interferon-gamma inducible Protein 10 (IP10), CXCL10 (gene 3627); experiment: BSK_KF3CT_IP10: BioMAP Diversity Plus: KF3CT Assay for Interferon-gamma inducible Protein 10 (IP10) Biomarker Activity (AID 2283068); settings: primary human keratinocytes with fibroblasts; actives raise or lower the signal
# Summary of the method: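 Human keratinocyte plus foreskin fibroblast primary co-culture exposed to test chemical for 24 h; IP-10 measured by ELISA. Concentration-response fitted bidirectionally against DMSO control as baseline.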
compound,measurement,setting,value
CCCCCCCCc1ccc(O)cc1,AC50,[1],36.1 µM (active)
same,AC50,[2],30.9 µM (active)
same,AC50,[3],34.6 µM (active)
same,AC50,[4],28.7 µM (active)
same,AC50,[5],25.8 µM (active)
same,AC50,[6],39.1 µM (active)
same,AC50,[7],33.9 µM (active)
same,AC50,[8],20.1 µM (active)
same,outcome,[9],inactive
same,AC50,[10],36 µM (active)
same,AC50,[11],7.67 µM (active)
same,AC50,[12],32.9 µM (active)
same,AC50,[13],26.4 µM (active)
same,AC50,[14],33.3 µM (active)
same,AC50,[15],34.8 µM (active)
same,AC50,[16],31.9 µM (active)
same,AC50,[17],27.9 µM (active)
same,AC50,[18],14 µM (active)
same,AC50,[19],31.2 µM (active)
same,AC50,[20],29.5 µM (active)
CC(=O)[O][Hg][c]1ccccc1,AC50,[1],0.47 µM (active)
same,AC50,[2],0.148 µM (active)
same,outcome,[3],inactive
same,AC50,[4],3.97 µM (active)
same,AC50,[5],0.289 µM (active)
same,AC50,[6],0.487 µM (active)
same,AC50,[7],0.836 µM (active)
same,AC50,[8],0.279 µM (active)
same,outcome,[9],inactive
same,AC50,[10],0.148 µM (active)
same,AC50,[11],0.148 µM (active)
same,AC50,[12],0.447 µM (active)
same,AC50,[13],0.464 µM (active)
same,AC50,[14],0.148 µM (active)
same,AC50,[15],0.208 µM (active)
same,AC50,[16],0.148 µM (active)
same,AC50,[17],0.511 µM (active)
same,AC50,[18],0.183 µM (active)
same,AC50,[19],0.467 µM (active)
same,AC50,[20],0.148 µM (active)
ClC1(Cl)C2(Cl)C3(Cl)C4(Cl)C(Cl)(Cl)C5(Cl)C3(Cl)C1(Cl)C5(Cl)C24Cl (stereo unspecified),outcome,[1],inactive
same,outcome,[2],inactive
same,outcome,[3],inactive
same,outcome,[4],inactive
same,outcome,[5],inactive
same,outcome,[6],inactive
same,outcome,[7],inactive
same,outcome,[8],inactive
same,outcome,[9],inactive
same,outcome,[10],inactive
same,AC50,[11],0.572 µM (active)
same,outcome,[12],inactive
same,outcome,[13],inactive
same,outcome,[14],inactive
same,outcome,[15],inactive
same,outcome,[16],inactive
same,outcome,[17],inactive
same,outcome,[18],inactive
same,outcome,[19],inactive
same,outcome,[20],inactive
O=C(Nc1ccc2[nH]ccc2c1)c1cc2cc(F)ccc2n1Cc1cccc(F)c1,AC50,[1],36.7 µM (active)
same,AC50,[2],28.1 µM (active)
same,AC50,[3],33 µM (active)
same,AC50,[4],20 µM (active)
same,AC50,[5],3.33 µM (active)
same,AC50,[6],14.6 µM (active)
same,AC50,[7],29.2 µM (active)
same,AC50,[8],1.93 µM (active)
same,outcome,[9],inactive
same,AC50,[10],5.96 µM (active)
same,AC50,[11],2.53 µM (active)
same,AC50,[12],3.18 µM (active)
same,AC50,[13],3.36 µM (active)
same,AC50,[14],3.93 µM (active)
same,AC50,[15],4.77 µM (active)
same,AC50,[16],3.37 µM (active)
same,AC50,[17],2.65 µM (active)
same,AC50,[18],2.69 µM (active)
same,AC50,[19],8.14 µM (active)
same,AC50,[20],7.21 µM (active)
CC(=O)OC(c1ccccc1)C(Cl)(Cl)Cl (stereo unspecified),outcome,[1],inactive
same,outcome,[2],inactive
same,outcome,[3],inactive
same,outcome,[4],inactive
same,outcome,[5],inactive
same,outcome,[6],inactive
same,outcome,[7],inactive
same,outcome,[8],inactive
same,outcome,[9],inactive
same,outcome,[10],inactive
same,AC50,[11],31 µM (active) and 25.6 µM (active)
same,outcome,[12],inactive
same,outcome,[13],inactive
same,outcome,[14],inactive
same,AC50,[15],36.7 µM (active)
same,outcome,[15],inactive
same,outcome,[16],inactive
same,outcome,[17],inactive
same,outcome,[18],inactive
same,outcome,[19],inactive
same,outcome,[20],inactive
